High-throughput results deposited in PubChem BioAssay by National Center for Advancing Translational Sciences (NCATS).
Sampled rows, rich in hits. Any-hit rate of the full collection: about 8%.
SW480 rereplic: inducers of DNA re-replication in SW480 colon cancer cells; AID 624297; Potency, µM (top dose mostly 46.1 µM), for inactives: at the top dose re-replication activation, most hits filed as activators; SW480 DNA re-replication, Hoechst DNA content imaging, 48 h; 340,000 tested, 1.8% active; further: % of control where 0% means no effect; nearly all actives have a fitted effect of over 55% in size
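Per well, 250 cells were exposed to pinned compound for 48 hr. Nuclear DNA was visualised with Hoechst (40 min, 37 C) and total object intensity recorded by fluorescence scanning.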
HT1080 IDH1KD tx: HT-1080 IDH1 knockdown cell toxicity (counter line); HT-1080 IDH1 knockdown viability, ATP luminescence, 48 h; Potency, µM (highest dose often 46.1 µM), for the others: top-dose activity, negative = toxicity, most hits filed as cytotoxic; 360,000 tested, 2% active; AID 686971;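 further: 0% = DMSO wells and -100% = cell-free medium wells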
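Using the IDH1-knockdown HT-1080 line run in the same batch and compound series as the NT line, viability after 48 h at 37 °C was determined by CellTiter-Glo luminescence and expressed as % activity.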
MCF10A rerep: DNA re-replication induction in MCF 10a cells; MCF 10A DNA re-replication, Hoechst nuclear intensity, 48 h; Potency, µM (doses to about 46.1 µM), inactives show top-dose activity, positive = re-replication, usual class: activators; 350,000 tested, 2.9% active; AID 624296; further: % of control where 0% means no effect; nearly all actives have a fitted effect of over 50% in size
KB-V1 cytotox: KB-V1 MDR subline cytotoxicity; 400,000 tested, 3.4% active; Potency, µM (doses to about 46.1 µM), most hits filed as cytotoxic; KB-V1 MDR cells viability, CellTiter-Glo, 72 h; AID 1347076; further: on the % scale 0 is the no-effect control and ±100 the full control effect; nearly all actives have a fitted effect of over 60% in size
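Luminescent ATP read-out (CellTiter-Glo, 10 min) measures survival of drug-selected KB-V1 MDR cells after 72 h, 37 degrees C compound exposure. Medium: phenol-red-free DMEM, 10% FBS. Values from fitted concentration-response curves.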
HT1080-NT tox: kills 2HG-producing HT-1080-NT fibrosarcoma cells; Potency, µM (highest dose often 46.1 µM), for the others: at the highest dose activity, negative = less viability, usual class: cytotoxic; 360,000 tested, 1.6% active; HT-1080-NT fibrosarcoma viability, CellTiter-Glo ATP luminescence, 48 h;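 further: NT is the 2HG producing partner of a matched IDH1 knockdown line; 0% = DMSO-treated cells and -100% = media-only wells without cells; nearly all actives have a fitted effect of over 55% in size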
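Read-out is CellTiter-Glo luminescence after 10 minutes at room temperature, following 48 hours' compound treatment of HT-1080-NT cells (750 cells/well, RPMI, 5% FBS, 37 degrees C).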
KB-3-1 tox: kills parental KB-3-1 adenocarcinoma cells | AID 1347075 | Potency, µM (titrated, usually from 46.1 µM), most hits filed as cytotoxic | KB-3-1 viability, CellTiter-Glo ATP luminescence, 72 h | 400,000 tested, 1.4% active; further: on the % scale 0 is the no-effect control and ±100 the full control effect; nearly all actives have a fitted effect of over 60% in size
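Parental KB-3-1 viability, qHTS format: 72 h compound exposure, 37 °C; CellTiter-Glo; media-only wells and DMSO plates as controls; concentration-effect fits on corrected data.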
* hit, by the source's call; i = inactive; ? = inconclusive; / = no result given; ! = not confirmed by another sample; [ ] = remark or other dose. The call rests on the fitted dose curve; in most records, active means well fitted curve in the direction sought with a large enough effect; inconclusive means small, poorly fitted or top-dose-only effect, or another doubt; inactive means no such curve, though single readings can be large; an effect the other way counts as inactive or inconclusive. Potency means the concentration at half of the fitted maximal effect.

SMILES	SW480 rereplic	HT1080 IDH1KD tx	MCF10A rerep	KB-V1 cytotox	HT1080-NT tox	KB-3-1 tox
O=C1/C(=C\c2cc(Br)cc(Br)c2O)SC(=S)N1Cc1ccccc1	8.3%	-15.6%	9.2µM*	i	-30.0%	?
Cc1ccccc1NC(=O)c1cccc2nc3ccccc3nc12	18.4µM*	-0.9%	?	?	-8.6%	?
COc1ccc(/C=N\NC(=O)c2sccc2C)cc1Cn1nc(C)cc1C	1.6%	-6.1%	27.0%	6.51µM*	-0.3%	?
COC1(C(F)(F)F)NC(=O)N(c2ccc(F)cc2)C1=O (stereo not given)	/	/	/	i	/	i
O=C(Nc1ccc(S(=O)(=O)NC2=NCCCCC2)cc1)c1ccc(Cl)c([N+](=O)[O-])c1	2.5%	-24.9%	20.6µM*	i	?	i
CCC(C)NC(=O)CCSc1ccc(C)cc1 (stereo not given)	-2.7%	6.4%	-1.0%	i	13.2%	i
Cc1ccc(CCC(=O)Nc2ccc(Br)cc2)o1	14.6µM*	-28.5%	?	i	-2.7%	i
O=Cc1c(Sc2ccccc2)nc2ccccn2c1=O	17.5%	?	?	?	?	14.6µM*
COc1ccc(S(=O)(=O)NC(=O)C2(C)CCN2C(=O)C2(c3ccc(Cl)cc3)CCC2)cc1 (stereo not given)	/	1.3%	/	i	?	i
O=C(COc1ccc(Br)cc1)NNC(=O)c1ccc(-n2cncn2)c([N+](=O)[O-])c1	1.8%	-1.9%	0.8%	i	-1.2%	i
CCN(c1ccccc1)S(=O)(=O)c1ccc(OC)c(NC(=O)CNC)c1	28.9%	-3.4%	8.2µM*	?	-26.9%	?
O=C(COC(=O)c1cc[n+]([O-])cc1)Nc1ccc(Cl)cc1[N+](=O)[O-]	-6.9%	8.4%	2.3%	i	-0.4%	i
CCOC(=O)c1sc2nc(C)nc(NCc3ccc(F)cc3)c2c1C	?	20.6µM*	?	i	18.4µM*	i
CN(C)c1ccc(/C=C/c2ccnc3ccc(F)cc23)cc1	/	/	/	i	/	i
O=C(CN1C(=O)/C(=C/c2cccc(Cl)c2)SC1=S)NC1C=CS(=O)(=O)C1 (stereo not given)	?	0.1%	14.6µM*	i	-10.5%	i
COc1cc(Cl)c(C)cc1NC(=O)CN1C(=O)C2CCCCC2C1=O (stereo not given)	1.6%	-2.5%	-3.8%	23.1µM*	0.8%	i
CCc1nnc(NC(=O)CSc2nnc(C3CCCCC3)n2-c2cccc(Cl)c2)s1	-10.1%	3.8%	21.2%	4.11µM*	2.6%	i
CC1(C(=O)NC2CCCCC2)CCC(=O)N1CCOc1ccccc1 (stereo not given)	/	3.8%	/	i	22.8%	i
CC(Sc1nnc(-c2ccncc2)n1-c1ccc(F)cc1)C(=O)NC1CC1 (stereo not given)	6.9%	9.1%	-17.8%	i	6.4%	i
COc1cccc(NC(=O)c2ccc(CN3CCc4ccccc4C3)cc2)c1	4.0%	-18.2%	?	i	-10.1%	i
Cc1ccc(-n2ncc3c2CCCC3NC(=O)c2ocnc2C)cc1C (stereo not given)	-0.5%	-19.6%	12.8%	/	?	/
CCn1c(C)c(C(C)=O)c(N2CCN(c3ccc(F)cc3)CC2)nc1=S	-5.5%[9.22 µM]	9.1%	14.2%	i	14.3%	i
O=S(=O)(c1ccc(F)cc1)N1CCN(c2nc(-c3ccccc3)nc3ccccc23)CC1	/	/	/	i	/	?
Cc1ccccc1NC(=S)N(Cc1ccco1)C(C)c1ccccn1 (stereo not given)	-2.5%	-0.7%	-2.2%	i	-2.9%	i
CC(C)=NNc1nc2sc3c(c2c(=O)[nH]1)CC(C)(C)OC3	?	-21.0%	11.6µM*	i	6.0%	i
SMILES	SW480 rereplic	HT1080 IDH1KD tx	MCF10A rerep	KB-V1 cytotox	HT1080-NT tox	KB-3-1 tox
COc1cccc(N/C(SCc2cccc([N+](=O)[O-])c2)=C(/C#N)C(=O)NCc2cccs2)c1	6.5%	0.2%	7.0%	i	-3.2%	i
Cc1ccc(S(=O)(=O)CC(=O)N(CCCN2CCOCC2)c2nc3c(F)cccc3s2)cc1	-4.0%	4.3%	-8.0%	i	18.5%	i
CCOc1ccccc1NC(=O)C(OC(=O)c1cnccn1)c1ccccc1 (stereo not given)	1.5%	2.3%	2.8%	18.4µM*	10.0%	i
CS(=O)(=O)N1CCN(c2ccc(NC(=S)NC(=O)c3cccs3)cc2)CC1	-54.6%	1.8%	0.6%	i	-0.3%	i
CCN(CC)C(=S)SSC(=S)N(CC)CC	?	0.0052µM*!	14.6µM*	i	?	i
CCc1nc2nc(C)c(NS(=O)(=O)c3ccc(C(C)(C)C)cc3)c(=O)n2[nH]1	/	/	/	i	/	i
O=C(N/N=C/c1cc([N+](=O)[O-])ccc1O)C(O)(c1ccccc1)c1ccccc1	20.6µM*	?	?	i	-15.9%	?
COC1=C2C[C@H](C)C[C@H](OC)[C@@H](O)[C@@H](C)C=C(C)[C@H](OC(N)=O)[C@@H](OC)C=CC=C(C)C(=O)NC(=CC1=O)C2=O	/	/	/	i	/	?
CCOc1ccccc1NC(=O)C(OC(=O)c1ccc(N(C)C)cc1)c1ccccc1 (stereo not given)	-95.8%	3.1%	-7.3%	9.2µM*	12.1%	i
N#C/C(=C\c1ccc(-c2ccc(C(=O)O)cc2)o1)C(=O)Nc1ccccc1C(=O)O	/	/	/	?	/	i
COc1ccc([N+](=O)[O-])cc1N(CC1CO1)S(=O)(=O)c1ccc(C)cc1 (stereo not given)	8.2%	?	?	i	?	?
N#CC1=C(SCC(=O)Nc2ccccc2)NC(=O)CC1c1ccco1 (stereo not given)	-1.0%	?	-3.1%	14.6µM*	14.1µM*	?
c1ccc(C2=Nc3c(ccc4ccccc34)C(c3ccncc3)=NN2)cc1	?	20.6µM*	21.9%	?	?	?
Cc1cc(Br)ccc1OCCCCN1CCCCC1	?	?	12.3%	?	20.6µM*	i
Cn1c(=O)[nH]c(=O)c2c1nc(CN1CCN(c3cccc(Cl)c3)CC1)n2CCc1ccccc1	15.0%	?	-1.6%	?	?	i
CCCCCCCCCCCCCC[n+]1ccc(C)cc1	?	/	55.4%	/	/	/
Cc1oc2c(c1C(=O)c1ccccc1)C(=O)C(=O)c1ccccc1-2	?	18.4µM*	?	i	18.4µM*	?
CCc1nc2c(OCc3ccc(Cl)cc3)cccn2c1N(C=O)Cc1ccccc1	/	?	/	i	23.1µM*	?
O=C(NC(=S)Nc1ccc(S(=O)(=O)N2CCCCCC2)cc1)c1cccs1	0.4%	-23.9%	20.1%	i	?	i
O=C1CC(c2cccs2)c2cc3c(cc2N1)OCCO3 (stereo not given)	4.0%	-8.6%	18.4µM*	i	-39.7%	i
